{
  "source": "the supplement of paper PMC9694430",
  "data": [
    {"tested_on": "LOC_OS01G70970-cb002", "assay": "thermal shift delta Tm vs DMSO control; higher = stronger stabilization (binding)", "conditions": "12.5 µM; protein concentration 2 µM", "how_it_was_run": "(§1)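 Thermal shift values come from differential scanning fluorimetry on purified rice kinase domains made in E. coli, with melting temperatures obtained from Boltzmann fits. Samples of 19.5 μl held 2 μM kinase, 100 mM potassium phosphate pH 7.5, 150 mM NaCl, 10% glycerol, 5 × SYPRO Orange and compound in DMSO, and were heated from 25°C to 95°C at 0.05°C/s. Each shift is a triplicate mean relative to the DMSO-only protein sample.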", "units": {"thermal shift delta Tm": "°C"}, "values": [
      {"compound": "COc1ccc(CC(=O)Nc2nc3c(s2)CCc2ccccc2-3)cc1OC", "thermal shift delta Tm": 0.74},
      {"compound": "CNS(=O)(=O)Nc1nccc(Cc2c(C)c3ccc(Oc4ncccn4)cc3oc2=O)c1F", "thermal shift delta Tm": 0.04},
      {"compound": "C[C@H](NC(=O)/C(C#N)=C/c1cccc(Br)n1)c1ccccc1", "thermal shift delta Tm": -1.46},
      {"compound": "COc1ccc(COc2cc3oc(=O)c4cc(C(C)O)ccc4c3cc2OC)cc1", "note": "(centres undefined) [Palomid 529 (P529)]", "thermal shift delta Tm": 0.51},
      {"compound": "CC(C)(C)Cn1c(N)nc2ccc(-c3[nH]c(C(C)(C)C)nc3-c3ccc(F)cc3)nc21", "thermal shift delta Tm": -0.04},
      {"compound": "COc1ccccc1-c1cc(Nc2cccc(CS(N)(=O)=O)c2)ncn1", "thermal shift delta Tm": 0.41},
      {"compound": "Cn1cnc(N)c2ncnc1-2", "note": "[3-Methyladenine (3-MA)]", "thermal shift delta Tm": 0.22},
      {"compound": "C=CC(=O)N[C@H]1CCOC[C@H]1Nc1ncc2cc(-c3c(Cl)c(OC)cc(OC)c3Cl)ccc2n1", "thermal shift delta Tm": -0.04},
      {"compound": "CCS(=O)(=O)Nc1ccc2c(c1)/C(=C(/Nc1ccc(CN3CCCCC3)cc1)c1ccccc1)C(=O)N2", "note": "[Hesperadin]", "thermal shift delta Tm": 9.09},
      {"compound": "Cc1cc(Nc2cc(N3CCN(C)CC3)nc(/C=C/c3ccccc3)n2)n[nH]1", "note": "[ENMD-2076 L-(+)-Tartaric acid]", "thermal shift delta Tm": 3.09},
      {"compound": "Cc1ccc(F)c(NC(=O)Nc2ccc(-c3cccc4[nH]nc(N)c34)cc2)c1", "note": "[Linifanib (ABT-869)]", "thermal shift delta Tm": 1.72},
      {"compound": "CO[C@H]1C[C@@H]2CC[C@@H](C)[C@@](O)(O2)C(=O)C(=O)N2CCCC[C@H]2C(=O)O[C@H]([C@H](C)C[C@@H]2CC[C@@H](OCCO)[C@H](OC)C2)CC(=O)[C@H](C)/C=C(\\C)[C@@H](O)[C@@H](OC)C(=O)[C@H](C)C[C@H](C)/C=C/C=C/C=C/1C", "note": "[Everolimus (RAD001)]", "thermal shift delta Tm": -0.1},
      {"compound": "CCCCCCCCCCCCCCCCn1cc[n+](Cc2ccccc2)c1C", "thermal shift delta Tm": -4.15},
      {"compound": "O=C(/C=C/c1ccc(O)c(O)c1)c1ccc(O)cc1O", "note": "[Butein]", "thermal shift delta Tm": 2.95},
      {"compound": "NC(=O)c1ncn([C@@H]2O[C@H](CO)[C@@H](O)[C@H]2O)c1N", "note": "[AICAR (Acadesine)]", "thermal shift delta Tm": 0.13},
      {"compound": "COCCOc1ccc2c(c1)ncn2-c1ccc2cccc(N3CCC(N)CC3)c2n1", "thermal shift delta Tm": 8.53},
      {"compound": "CCCCCCCCCCCCCCCCCCOP(=O)([O-])OC1CC[N+](C)(C)CC1", "note": "[Perifosine (KRX-0401)]", "thermal shift delta Tm": -3.45},
      {"compound": "COc1ccc(-c2ccc3c(N4CCOCC4)nc(N4C[C@@H](C)O[C@@H](C)C4)nc3n2)cc1CO", "thermal shift delta Tm": -0.02},
      {"compound": "Cc1cc(Nc2nc(N[C@@H](C)c3ccc(F)cc3)c(C#N)cc2F)n[nH]1", "thermal shift delta Tm": 1.7},
      {"compound": "O=c1nc(N2CCOCC2)oc2c(-c3cccc4c3sc3ccccc34)cccc12", "thermal shift delta Tm": -0.38},
      {"compound": "Cn1cc(-c2ccc3nnc(C(F)(F)c4ccc5ncccc5c4)n3n2)cn1", "thermal shift delta Tm": 0.13},
      {"compound": "Cc1cc(C(C)Nc2ccccc2)c2nc(N3CCOCC3)cc(=O)n2c1", "note": "(centres undefined)", "thermal shift delta Tm": 0.34},
      {"compound": "COc1cc(N2CCC(N(C)C)CC2)ccc1Nc1ncc(Cl)c(Nc2ccccc2P(C)(C)=O)n1", "thermal shift delta Tm": 4.81},
      {"compound": "CC(C)c1cnn2c(NCc3ccccc3)cc(NCCCCCCN)nc12", "thermal shift delta Tm": 0.19},
      {"compound": "Cc1cc([C@@H](C)Nc2ccccc2C(=O)O)c2nc(N3CCOCC3)cc(=O)n2c1", "thermal shift delta Tm": 0},
      {"compound": "CC(C)NC(=O)C1CCC(n2c(NC(=O)c3ccc(F)cc3)nc3ccc(CN4CCC(C(C)(C)O)CC4)cc32)CC1", "note": "(centres undefined) [Belizatinib (TSR-011)]", "thermal shift delta Tm": 6.79},
      {"compound": "COc1ccc(-c2ccc3ncc4c(c3c2)n(-c2ccc(N3CCNCC3)c(C(F)(F)F)c2)c(=O)n4C)cn1", "thermal shift delta Tm": 0.41},
      {"compound": "CN1CCN(c2ccc3nc(-c4c(N)c5c(F)cccc5[nH]c4=O)[nH]c3c2)CC1", "note": "[Dovitinib (TKI-258, CHIR-258)]", "thermal shift delta Tm": 3.99},
      {"compound": "NC(=O)c1ccc2nc(-c3ccc(Oc4ccc(Cl)cc4)cc3)[nH]c2c1", "note": "[Chk2 Inhibitor II (BML-277)]", "thermal shift delta Tm": 0.31},
      {"compound": "CC1(C)OCCn2c1nc1c(N3CCOCC3)nc(-c3cnc(N)nc3)nc12", "thermal shift delta Tm": 1.29},
      {"compound": "C=CC(=O)Nc1cccc(Nc2nc(Nc3ccc(OCCOC)cc3)ncc2F)c1", "thermal shift delta Tm": 1.81},
      {"compound": "NC(=O)c1cnc(N[C@@H]2CCCC[C@@H]2N)nc1Nc1cccc(-n2nccn2)c1", "thermal shift delta Tm": 2.19},
      {"compound": "CNC(=O)c1cc(Oc2ccc3nc(N[C@@H]4CCCC[C@H]4O)sc3c2)ccn1", "thermal shift delta Tm": 0.25},
      {"compound": "CCn1c2ccccc2c2cc(Nc3ccnc(NCCCN4CCOCC4)n3)ccc21", "thermal shift delta Tm": 0.28},
      {"compound": "CCC(=O)Nc1cccc(Oc2nc(Nc3ccc(N4CCN(C)CC4)cc3OC)ncc2Cl)c1", "thermal shift delta Tm": 0.22},
      {"compound": "CN1CCN(c2nc(C3=C(c4c[nH]c5ccccc45)C(=O)NC3=O)c3ccccc3n2)CC1", "note": "[Sotrastaurin]", "thermal shift delta Tm": 0.69},
      {"compound": "C=CCc1ccc(O)c(-c2ccc(O)c(CC=C)c2)c1", "note": "[Honokiol]", "thermal shift delta Tm": 0.71}
    ]},
    {"tested_on": "LOC_OS02G07810-cb001", "assay": "thermal shift delta Tm vs DMSO control; higher = stronger stabilization (binding)", "conditions": "12.5 µM; protein concentration 2 µM", "how_it_was_run": "as §1", "units": {"thermal shift delta Tm": "°C"}, "values": [
      {"compound": "COc1ccc(CC(=O)Nc2nc3c(s2)CCc2ccccc2-3)cc1OC", "thermal shift delta Tm": -0.24},
      {"compound": "CNS(=O)(=O)Nc1nccc(Cc2c(C)c3ccc(Oc4ncccn4)cc3oc2=O)c1F", "thermal shift delta Tm": 1.08},
      {"compound": "C[C@H](NC(=O)/C(C#N)=C/c1cccc(Br)n1)c1ccccc1", "thermal shift delta Tm": 0.51},
      {"compound": "COc1ccc(COc2cc3oc(=O)c4cc(C(C)O)ccc4c3cc2OC)cc1", "note": "(centres undefined) [Palomid 529 (P529)]", "thermal shift delta Tm": 0.98},
      {"compound": "CC(C)(C)Cn1c(N)nc2ccc(-c3[nH]c(C(C)(C)C)nc3-c3ccc(F)cc3)nc21", "thermal shift delta Tm": -0.18},
      {"compound": "COc1ccccc1-c1cc(Nc2cccc(CS(N)(=O)=O)c2)ncn1", "thermal shift delta Tm": 0.75},
      {"compound": "Cn1cnc(N)c2ncnc1-2", "note": "[3-Methyladenine (3-MA)]", "thermal shift delta Tm": 0.96},
      {"compound": "C=CC(=O)N[C@H]1CCOC[C@H]1Nc1ncc2cc(-c3c(Cl)c(OC)cc(OC)c3Cl)ccc2n1", "thermal shift delta Tm": -1.01},
      {"compound": "CCS(=O)(=O)Nc1ccc2c(c1)/C(=C(/Nc1ccc(CN3CCCCC3)cc1)c1ccccc1)C(=O)N2", "note": "[Hesperadin]", "thermal shift delta Tm": 1.1},
      {"compound": "Cc1cc(Nc2cc(N3CCN(C)CC3)nc(/C=C/c3ccccc3)n2)n[nH]1", "note": "[ENMD-2076 L-(+)-Tartaric acid]", "thermal shift delta Tm": 0.04},
      {"compound": "Cc1ccc(F)c(NC(=O)Nc2ccc(-c3cccc4[nH]nc(N)c34)cc2)c1", "note": "[Linifanib (ABT-869)]", "thermal shift delta Tm": 1.34},
      {"compound": "CO[C@H]1C[C@@H]2CC[C@@H](C)[C@@](O)(O2)C(=O)C(=O)N2CCCC[C@H]2C(=O)O[C@H]([C@H](C)C[C@@H]2CC[C@@H](OCCO)[C@H](OC)C2)CC(=O)[C@H](C)/C=C(\\C)[C@@H](O)[C@@H](OC)C(=O)[C@H](C)C[C@H](C)/C=C/C=C/C=C/1C", "note": "[Everolimus (RAD001)]", "thermal shift delta Tm": 0.75},
      {"compound": "CCCCCCCCCCCCCCCCn1cc[n+](Cc2ccccc2)c1C", "thermal shift delta Tm": -4.78},
      {"compound": "O=C(/C=C/c1ccc(O)c(O)c1)c1ccc(O)cc1O", "note": "[Butein]", "thermal shift delta Tm": 1.6},
      {"compound": "NC(=O)c1ncn([C@@H]2O[C@H](CO)[C@@H](O)[C@H]2O)c1N", "note": "[AICAR (Acadesine)]", "thermal shift delta Tm": 1.21},
      {"compound": "COCCOc1ccc2c(c1)ncn2-c1ccc2cccc(N3CCC(N)CC3)c2n1", "thermal shift delta Tm": 0.59},
      {"compound": "CCCCCCCCCCCCCCCCCCOP(=O)([O-])OC1CC[N+](C)(C)CC1", "note": "[Perifosine (KRX-0401)]", "thermal shift delta Tm": -0.99},
      {"compound": "COc1ccc(-c2ccc3c(N4CCOCC4)nc(N4C[C@@H](C)O[C@@H](C)C4)nc3n2)cc1CO", "thermal shift delta Tm": 0.61},
      {"compound": "Cc1cc(Nc2nc(N[C@@H](C)c3ccc(F)cc3)c(C#N)cc2F)n[nH]1", "thermal shift delta Tm": 0.48},
      {"compound": "O=c1nc(N2CCOCC2)oc2c(-c3cccc4c3sc3ccccc34)cccc12", "thermal shift delta Tm": -1.31},
      {"compound": "Cn1cc(-c2ccc3nnc(C(F)(F)c4ccc5ncccc5c4)n3n2)cn1", "thermal shift delta Tm": 0.91},
      {"compound": "Cc1cc(C(C)Nc2ccccc2)c2nc(N3CCOCC3)cc(=O)n2c1", "note": "(centres undefined)", "thermal shift delta Tm": 0.27},
      {"compound": "COc1cc(N2CCC(N(C)C)CC2)ccc1Nc1ncc(Cl)c(Nc2ccccc2P(C)(C)=O)n1", "thermal shift delta Tm": 0.65},
      {"compound": "CC(C)c1cnn2c(NCc3ccccc3)cc(NCCCCCCN)nc12", "thermal shift delta Tm": 0.44},
      {"compound": "Cc1cc([C@@H](C)Nc2ccccc2C(=O)O)c2nc(N3CCOCC3)cc(=O)n2c1", "thermal shift delta Tm": 1.33},
      {"compound": "CC(C)NC(=O)C1CCC(n2c(NC(=O)c3ccc(F)cc3)nc3ccc(CN4CCC(C(C)(C)O)CC4)cc32)CC1", "note": "(centres undefined) [Belizatinib (TSR-011)]", "thermal shift delta Tm": -0.66},
      {"compound": "COc1ccc(-c2ccc3ncc4c(c3c2)n(-c2ccc(N3CCNCC3)c(C(F)(F)F)c2)c(=O)n4C)cn1", "thermal shift delta Tm": 1.67},
      {"compound": "CN1CCN(c2ccc3nc(-c4c(N)c5c(F)cccc5[nH]c4=O)[nH]c3c2)CC1", "note": "[Dovitinib (TKI-258, CHIR-258)]", "thermal shift delta Tm": 0.53},
      {"compound": "NC(=O)c1ccc2nc(-c3ccc(Oc4ccc(Cl)cc4)cc3)[nH]c2c1", "note": "[Chk2 Inhibitor II (BML-277)]", "thermal shift delta Tm": -0.29},
      {"compound": "CC1(C)OCCn2c1nc1c(N3CCOCC3)nc(-c3cnc(N)nc3)nc12", "thermal shift delta Tm": 0.49},
      {"compound": "C=CC(=O)Nc1cccc(Nc2nc(Nc3ccc(OCCOC)cc3)ncc2F)c1", "thermal shift delta Tm": 0.8},
      {"compound": "NC(=O)c1cnc(N[C@@H]2CCCC[C@@H]2N)nc1Nc1cccc(-n2nccn2)c1", "thermal shift delta Tm": -0.28},
      {"compound": "CNC(=O)c1cc(Oc2ccc3nc(N[C@@H]4CCCC[C@H]4O)sc3c2)ccn1", "thermal shift delta Tm": 0.97},
      {"compound": "CCn1c2ccccc2c2cc(Nc3ccnc(NCCCN4CCOCC4)n3)ccc21", "thermal shift delta Tm": 0.54},
      {"compound": "CCC(=O)Nc1cccc(Oc2nc(Nc3ccc(N4CCN(C)CC4)cc3OC)ncc2Cl)c1", "thermal shift delta Tm": 0.45},
      {"compound": "CN1CCN(c2nc(C3=C(c4c[nH]c5ccccc45)C(=O)NC3=O)c3ccccc3n2)CC1", "note": "[Sotrastaurin]", "thermal shift delta Tm": 0.94},
      {"compound": "C=CCc1ccc(O)c(-c2ccc(O)c(CC=C)c2)c1", "note": "[Honokiol]", "thermal shift delta Tm": 1.8}
    ]}
  ]
}
